This is an account of results in PMC3218832.

Some targets named below: RELARELA (p65 homodimer) (Homo sapiens, UniProt Q04206 1-307); p50p50 homodimer (Homo sapiens, UniProt P19838 7-356); RELB subunit;p50 subunit (Homo sapiens;Homo sapiens, UniProt Q01201;P19838 120-401;7-356).
Common to all, as to experiment: protein binding microarray; high values mean tight binding
Common to all, as to conditions: dsDNA, one strand shown

The target in a further experiment is T1, p52p52 homodimer (Homo sapiens, UniProt Q00653 4-332).
T1 sequence: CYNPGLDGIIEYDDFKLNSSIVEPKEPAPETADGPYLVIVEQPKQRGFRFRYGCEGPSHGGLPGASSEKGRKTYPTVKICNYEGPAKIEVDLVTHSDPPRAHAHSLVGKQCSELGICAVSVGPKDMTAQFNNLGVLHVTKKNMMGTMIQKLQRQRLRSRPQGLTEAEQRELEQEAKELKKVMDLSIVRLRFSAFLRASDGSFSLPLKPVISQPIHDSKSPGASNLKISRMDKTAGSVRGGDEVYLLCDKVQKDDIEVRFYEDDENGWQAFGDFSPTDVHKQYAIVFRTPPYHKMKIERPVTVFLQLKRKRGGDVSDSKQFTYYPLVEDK

Experiment [1] has as its target RELA (p65) subunit of heterodimer;p50 subunit (Homo sapiens;Homo sapiens, UniProt Q04206;P19838 1-307;7-356).
Experiment [2] deals with RELA (p65) subunit of heterodimer;p52 subunit (Homo sapiens;Homo sapiens, UniProt Q04206;Q00653 1-307;4-332).
The next experiment deals with T2, RELB subunit;p52 subunit (Homo sapiens;Homo sapiens, UniProt Q01201;Q00653 120-401;4-332).
T2 sequence 1: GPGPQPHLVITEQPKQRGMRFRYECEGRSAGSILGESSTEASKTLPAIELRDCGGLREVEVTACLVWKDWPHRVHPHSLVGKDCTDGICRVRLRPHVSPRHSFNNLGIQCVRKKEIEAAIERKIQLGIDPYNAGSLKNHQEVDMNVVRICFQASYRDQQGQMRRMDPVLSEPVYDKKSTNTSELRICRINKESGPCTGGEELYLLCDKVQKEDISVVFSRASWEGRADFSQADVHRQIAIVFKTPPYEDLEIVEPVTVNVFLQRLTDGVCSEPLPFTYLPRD
T2 sequence 2: T1 sequence

Experiment [3] concerns the target C-Rel subunit;p50 subunit (Homo sapiens;Homo sapiens, UniProt Q04864;P19838 1-285;7-356).
Experiment [4] addresses T3, C-Rel subunit;p52 subunit (Homo sapiens;Homo sapiens, UniProt Q04864;Q00653 1-285;4-332).
T3 sequence 1: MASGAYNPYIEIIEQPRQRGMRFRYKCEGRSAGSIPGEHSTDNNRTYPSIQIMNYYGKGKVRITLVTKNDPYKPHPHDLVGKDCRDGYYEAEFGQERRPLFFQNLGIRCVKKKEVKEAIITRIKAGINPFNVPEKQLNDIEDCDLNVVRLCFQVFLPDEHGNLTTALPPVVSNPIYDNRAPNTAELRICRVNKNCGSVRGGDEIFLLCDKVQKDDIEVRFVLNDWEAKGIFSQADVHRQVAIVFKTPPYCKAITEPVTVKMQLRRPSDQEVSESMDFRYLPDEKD
T3 sequence 2: T1 sequence

RELA (p65) subunit of heterodimer;p50 subunit, sequence (Q04206 1-307, chain 1 of 2): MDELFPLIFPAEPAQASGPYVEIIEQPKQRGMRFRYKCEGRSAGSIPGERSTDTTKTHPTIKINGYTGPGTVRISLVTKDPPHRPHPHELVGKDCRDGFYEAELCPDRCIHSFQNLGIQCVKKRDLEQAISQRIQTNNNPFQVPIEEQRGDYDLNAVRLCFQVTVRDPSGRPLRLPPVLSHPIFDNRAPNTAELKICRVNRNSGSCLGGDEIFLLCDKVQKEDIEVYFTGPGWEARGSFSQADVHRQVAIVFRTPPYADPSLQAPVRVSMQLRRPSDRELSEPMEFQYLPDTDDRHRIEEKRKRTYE
RELA (p65) subunit of heterodimer;p50 subunit, sequence (P19838 7-356, chain 2 of 2): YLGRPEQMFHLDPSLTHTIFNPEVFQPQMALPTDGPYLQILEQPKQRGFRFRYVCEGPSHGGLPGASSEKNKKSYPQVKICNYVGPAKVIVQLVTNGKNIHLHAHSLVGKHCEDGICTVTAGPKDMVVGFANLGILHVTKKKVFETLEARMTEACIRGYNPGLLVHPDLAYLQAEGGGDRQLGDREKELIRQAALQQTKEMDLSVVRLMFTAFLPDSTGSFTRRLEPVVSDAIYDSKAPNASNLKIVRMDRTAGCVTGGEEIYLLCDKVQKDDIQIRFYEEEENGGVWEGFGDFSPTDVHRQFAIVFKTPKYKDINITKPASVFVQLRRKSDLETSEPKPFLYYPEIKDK
RELARELA (p65 homodimer), sequence (Q04206 1-307): as the sequence (Q04206 1-307, chain 1 of 2) above
p50p50 homodimer, sequence (P19838 7-356): as the sequence (P19838 7-356, chain 2 of 2) above

As to AGGTAGCTCCT, the binding signal with RELARELA (p65 homodimer) was -0.716 z-score; with p50p50 homodimer, -0.916 z-score; in the experiment with p52p52 homodimer, -0.638 z-score; in experiment [1], -0.909 z-score; in experiment [2], -0.901 z-score; in the experiment with RELB subunit;p50 subunit it was -0.802 z-score. In addition, the values for the binding signal (with RELB subunit;p52 subunit; in experiment [3]; in experiment [4]) were -0.975 z-score, -1.36 z-score and -0.889 z-score, respectively.

On to AAGTTGATCCC, for which the binding signal with RELARELA (p65 homodimer) was -0.64 z-score; with p50p50 homodimer, -0.815 z-score; in the experiment with p52p52 homodimer, -0.6 z-score; in experiment [1] it was -0.903 z-score; in experiment [2], -0.719 z-score; in the experiment with RELB subunit;p50 subunit, -0.688 z-score. The binding signal in the experiment with RELB subunit;p52 subunit is -0.621 z-score; in experiment [3], -1.07 z-score; in [4], -0.615 z-score.

As to CAATGGTTCCT, the binding signal was 0.0242 z-score in the experiment with RELARELA (p65 homodimer); -1.26 z-score with p50p50 homodimer; -0.536 z-score in the experiment with p52p52 homodimer; -0.894 z-score in experiment [1]; -0.883 z-score in experiment [2]; -0.727 z-score with RELB subunit;p50 subunit. Besides, the binding signal with RELB subunit;p52 subunit is -0.56 z-score; in [3], -0.994 z-score; in experiment [4], -0.857 z-score.

For the sequence AAATGGACCCC, the binding signal in the experiment with RELARELA (p65 homodimer) was -0.781 z-score; with p50p50 homodimer it was -0.458 z-score; with p52p52 homodimer, -0.348 z-score; in [1], -0.532 z-score; in [2], -0.428 z-score; in the experiment with RELB subunit;p50 subunit, -0.448 z-score. Moreover, the binding signal was -0.0987 z-score with RELB subunit;p52 subunit, -0.615 z-score in [3] and -0.473 z-score in experiment [4].

For the sequence AGGATAATCCC, the binding signal was 1.11 z-score in the experiment with RELARELA (p65 homodimer); -0.039 z-score in the experiment with p50p50 homodimer; 0.47 z-score with p52p52 homodimer; 0.562 z-score in experiment [1]; 0.416 z-score in experiment [2]; -0.113 z-score in the experiment with RELB subunit;p50 subunit. For the same sequence, the values for the binding signal (with RELB subunit;p52 subunit; in [3]; in experiment [4]) were 0.0769 z-score, 0.307 z-score and 0.396 z-score, respectively.

As for CGGATTGCCCC, the binding signal was 2 z-score in the experiment with RELARELA (p65 homodimer); 0.548 z-score in the experiment with p50p50 homodimer; 0.518 z-score with p52p52 homodimer; 1.35 z-score in experiment [1]; 0.991 z-score in experiment [2]; 0.497 z-score with RELB subunit;p50 subunit. Further, the binding signal in the experiment with RELB subunit;p52 subunit worked out at 0.607 z-score; in [3], 1.07 z-score; in [4] it was 0.987 z-score.

For AGGTTTGTCCC, the binding signal worked out at 1.29 z-score in the experiment with RELARELA (p65 homodimer); 0.56 z-score with p50p50 homodimer; 0.82 z-score with p52p52 homodimer; 0.878 z-score in [1]; 0.918 z-score in experiment [2]; 0.602 z-score with RELB subunit;p50 subunit. Also, the values for the binding signal (in the experiment with RELB subunit;p52 subunit; in experiment [3]; in experiment [4]) were 0.621 z-score, 0.937 z-score and 0.735 z-score, respectively.

Take AGAGACCTCCC: the binding signal with RELARELA (p65 homodimer) was -0.639 z-score; with p50p50 homodimer it was -0.985 z-score; with p52p52 homodimer, -0.531 z-score; in [1], -0.592 z-score; in experiment [2], -0.789 z-score; in the experiment with RELB subunit;p50 subunit it was -0.533 z-score. Moreover, the binding signal with RELB subunit;p52 subunit was -0.671 z-score; in experiment [3] it was -0.845 z-score; in [4] it was -0.997 z-score.

For the sequence CGAGGAATCCT, the binding signal with RELARELA (p65 homodimer) is -0.235 z-score; with p50p50 homodimer, -1.18 z-score; with p52p52 homodimer, -0.504 z-score; in [1], -0.879 z-score; in experiment [2], -0.8 z-score; with RELB subunit;p50 subunit it was -1.08 z-score. The binding signal was -0.975 z-score in the experiment with RELB subunit;p52 subunit, -0.824 z-score in experiment [3] and -0.613 z-score in experiment [4].

As for AAGTACATCCC, the binding signal is 0.78 z-score with RELARELA (p65 homodimer); -0.756 z-score with p50p50 homodimer; -0.37 z-score with p52p52 homodimer; -0.432 z-score in experiment [1]; -0.425 z-score in [2]; -0.551 z-score in the experiment with RELB subunit;p50 subunit. The binding signal in the experiment with RELB subunit;p52 subunit was -0.549 z-score; in experiment [3], -0.042 z-score; in experiment [4] it was -0.446 z-score.

For GGGTACCTCCC, the binding signal with RELARELA (p65 homodimer) was -0.276 z-score; with p50p50 homodimer, 0.39 z-score; with p52p52 homodimer it was 1.06 z-score; in experiment [1], 0.436 z-score; in experiment [2] it was 0.843 z-score; in the experiment with RELB subunit;p50 subunit, 0.429 z-score. In addition, the values for the binding signal (in the experiment with RELB subunit;p52 subunit; in [3]; in [4]) were 0.437 z-score, 0.243 z-score and 0.556 z-score, respectively.

Turning to AGGATTGTCCT, the binding signal was 0.256 z-score with RELARELA (p65 homodimer); -1.5 z-score with p50p50 homodimer; -0.541 z-score in the experiment with p52p52 homodimer; -0.736 z-score in experiment [1]; -0.766 z-score in experiment [2]; -0.86 z-score in the experiment with RELB subunit;p50 subunit. Moreover, the binding signal in the experiment with RELB subunit;p52 subunit was -0.821 z-score; in experiment [3] it was -1.01 z-score; in experiment [4], -0.483 z-score.

Regarding AGGAGAACCCT, the binding signal with RELARELA (p65 homodimer) was -0.567 z-score; in the experiment with p50p50 homodimer it was -0.719 z-score; with p52p52 homodimer, -0.426 z-score; in experiment [1] it was -0.838 z-score; in experiment [2], -0.729 z-score; in the experiment with RELB subunit;p50 subunit, -0.652 z-score. Also, the figures for the binding signal (with RELB subunit;p52 subunit; in [3]; in experiment [4]) were -0.634 z-score, -0.871 z-score and -0.624 z-score, respectively.

Regarding AAAAGCACCCC, the binding signal was -0.281 z-score with RELARELA (p65 homodimer); 0.833 z-score with p50p50 homodimer; 0.946 z-score with p52p52 homodimer; 0.86 z-score in [1]; 1.12 z-score in experiment [2]; 0.711 z-score with RELB subunit;p50 subunit. The binding signal with RELB subunit;p52 subunit stood at 0.952 z-score; in experiment [3], 0.423 z-score; in experiment [4] it was 0.69 z-score.

GAGTAGTCCCT: the binding signal with RELARELA (p65 homodimer) came out at 0.344 z-score; with p50p50 homodimer, 1.35 z-score; with p52p52 homodimer, 1.21 z-score; in experiment [1], 0.997 z-score; in experiment [2] it was 0.922 z-score; with RELB subunit;p50 subunit it was 1.12 z-score. Moreover, the binding signal was 1.06 z-score with RELB subunit;p52 subunit, 0.633 z-score in experiment [3] and 0.66 z-score in experiment [4].
